One assay has as its system CDK2. Conditions: concentration: 1 μM, replicates: in singlicate; n = 1.
Another assay concerns CDK3. Conditions: concentration: 1 μM, replicates: in singlicate, n = 1.
Another assay has as its system CDK4-cyclinD1. Conditions: concentration: 1 μM, replicates: in singlicate; n = 1.
Another assay concerns CDK4-cyclinD3. Conditions: concentration: 1 μM, replicates: in singlicate; n = 1.
The test system of a further assay is CDK4. Conditions: concentration: 1 μM, replicates: in singlicate, n = 1.
In a further assay the test system is CDK5. Conditions: concentration: 1 μM, replicates: in singlicate; n = 1.
Another assay has as its system CDK7. Conditions: concentration: 1 μM, replicates: in singlicate, n = 1.
A further assay deals with CDK8. Conditions: concentration: 1 μM, replicates: in singlicate, n = 1.
For a further assay, the system named is CDK9. Conditions: concentration: 1 μM, replicates: in singlicate; n = 1.
Another assay deals with CDKL1. Conditions: concentration: 1 μM, replicates: in singlicate, n = 1.
Another assay concerns CDKL2. Conditions: concentration: 1 μM, replicates: in singlicate, n = 1.
The next assay deals with CDKL3. Conditions: concentration: 1 μM, replicates: in singlicate, n = 1.
The test system of another assay is CDKL5. Conditions: concentration: 1 μM, replicates: in singlicate, n = 1.
In a further assay the test system is CHEK1. Conditions: concentration: 1 μM, replicates: in singlicate, n = 1.
The test system of the next assay is CHEK2. Conditions: concentration: 1 μM, replicates: in singlicate; n = 1.
The next assay has as its system CIT. Conditions: concentration: 1 μM, replicates: in singlicate, n = 1.
A further assay relates to CLK1. Conditions: concentration: 1 μM, replicates: in singlicate, n = 1.
The next assay has as its system CLK2. Conditions: concentration: 1 μM, replicates: in singlicate, n = 1.
In a further assay the test system is CLK3. Conditions: concentration: 1 μM, replicates: in singlicate, n = 1.
Another assay deals with CLK4. Conditions: concentration: 1 μM, replicates: in singlicate, n = 1.

Molecules are shown by their SMILES. Values joined by “and” are separate entries in the source; they are usually repeats but may differ in a detail not shown here. Equal entries are not always repeated. Where two headings read alike, the source gives them in different places.
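Further: KINOMEscan kinase panel screen.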

As to `Clc1ccc(-c2cc(-c3c[nH]nc3-c3ccccn3)ccn2)cc1` [GW681251], the “%Inh” value stood at 22% in the assay on CDK2; 42% in the assay with CDK3; 7% with CDK4-cyclinD1; 0% in the assay with CDK4-cyclinD3; 0% with CDK4; 0% in the assay on CDK5. Further, the “%Inh” value is reported as 0% with CDK7; 11% with CDK8; 0% in the assay on CDK9; 15% with CDKL1; 11% with CDKL2; 22% with CDKL3. Besides, the “%Inh” value with CDKL5 worked out at 0%; with CHEK1, 0%; in the assay on CHEK2 it was 0%; in the assay on CIT, 4%; in the assay on CLK1 it was 13%; with CLK2, 0%. Moreover, the “%Inh” value in the assay with CLK3 is listed as 4%; in the assay with CLK4 it was 20%.

For the compound `COc1ccc(-c2nc3n(c2-c2ccncc2)CCC3)cc1` [SKF-104493], the “%Inh” value in the assay on CDK2 is 0%; in the assay on CDK3 (1 µM), 0% and 4%; with CDK4-cyclinD1, 0%; in the assay with CDK4-cyclinD3 it was 0%; with CDK4 (1 µM) it was 44% and 0%; in the assay with CDK5, 0%. For the same compound, the “%Inh” value in the assay on CDK7 (1 µM) was 15% and 6%; with CDK8 (1 µM) it was 5% and 9%; in the assay with CDK9 it was 0%; in the assay on CDKL1 (1 µM), 11% and 6%; in the assay on CDKL2 (1 µM) it was 0% and 1%; in the assay on CDKL3 (1 µM) it was 1% and 0%. Moreover, the “%Inh” value in the assay with CDKL5 (1 µM) was 2% and 0%; in the assay on CHEK1 (1 µM), 0% and 13%; with CHEK2 it was 0%; in the assay on CIT (1 µM), 16% and 15%; with CLK1 (1 µM), 16% and 11%; in the assay on CLK2 (1 µM) it was 0% and 6%. For the same compound, the “%Inh” value with CLK3 (1 µM) is 5% and 1%; in the assay with CLK4 (1 µM) it was 10% and 0%.

With `CCc1nc(-c2cccc(C)c2)c(-c2ccnc(NC(=O)c3ccccc3)c2)s1`, the “%Inh” value with CDK2 turned out to be 0%; in the assay with CDK3 it was 0%; with CDK4-cyclinD1, 15%; in the assay on CDK4-cyclinD3, 6%; in the assay with CDK4, 13%; with CDK5, 21%. The “%Inh” value with CDK7 was 24%; in the assay with CDK8 it was 1%; with CDK9 it was 0%; in the assay on CDKL1 it was 0%; in the assay with CDKL2 it was 0%; with CDKL3, 0%. In addition, the “%Inh” value in the assay with CDKL5 is recorded as 10%; in the assay on CHEK1, 0%; in the assay on CHEK2, 34%; with CIT it was 42%; in the assay on CLK1 it was 0%; with CLK2, 0%. The “%Inh” value in the assay on CLK3 was 0%; in the assay with CLK4, 16%.

As to `O=C(CCO)NCCn1ccc2ncnc(Nc3ccc(Oc4cccc(C(F)(F)F)c4)c(Cl)c3)c21`, the “%Inh” value in the assay on CDK2, with CDK3, in the assay on CDK4-cyclinD1, in the assay with CDK4-cyclinD3, with CDK4 and with CDK5 was 0% throughout. The “%Inh” value with CDK7 is on record as 0%; in the assay on CDK8 it was 6%; in the assay on CDK9, 0%; in the assay with CDKL1 it was 15%; with CDKL2 it was 9%; in the assay on CDKL3, 0%. Moreover, the “%Inh” value in the assay on CDKL5 was 0%; with CHEK1, 0%; with CHEK2, 0%; with CIT, 0%; with CLK1 it was 1%; with CLK2 it was 0%. Further, the “%Inh” value in the assay on CLK3 was found to be 0%; in the assay on CLK4, 5%.

For the compound `Fc1ccc(-c2ncn(CCCNCc3ccccc3)c2-c2ccncc2)cc1`, the “%Inh” value with CDK2 is given as 0%; in the assay on CDK3 it was 7%; in the assay on CDK4-cyclinD1, 0%; with CDK4-cyclinD3 it was 13%; with CDK4, 0%; in the assay on CDK5, 4%. For the same compound, the “%Inh” value turned out to be 27% with CDK7; 0% in the assay on CDK8; 0% with CDK9; 0% with CDKL1; 0% in the assay on CDKL2; 1% in the assay on CDKL3. Moreover, the “%Inh” value in the assay on CDKL5 worked out at 21%; in the assay with CHEK1 it was 17%; with CHEK2 it was 0%; in the assay on CIT, 27%; in the assay with CLK1, 33%; with CLK2 it was 1%. Besides, the “%Inh” value in the assay on CLK3 and with CLK4 was 0% each time.

Turning to `Cc1cccc(-c2nc(Nc3ccc4[nH]nnc4c3)c3ccccc3n2)n1` [GW867587], the “%Inh” value in the assay with CDK2 turned out to be 0%; in the assay on CDK3 it was 15%; in the assay on CDK4-cyclinD1 it was 0%; with CDK4-cyclinD3, 0%; with CDK4 it was 0%; in the assay with CDK5, 0%. Also, the “%Inh” value in the assay on CDK7 is 0%; in the assay with CDK8 it was 30%; in the assay with CDK9 it was 0%; in the assay on CDKL1 it was 0%; in the assay on CDKL2 it was 25%; with CDKL3, 0%. Besides, the “%Inh” value is on record as 0% in the assay on CDKL5; 0% in the assay with CHEK1; 0% in the assay on CHEK2; 15% in the assay with CIT; 0% in the assay with CLK1; 0% in the assay with CLK2. The “%Inh” value with CLK3 and with CLK4 was 0% throughout.

For the compound `O=C(NCCCN1CCCC1=O)c1cnc(NCc2cc(Cl)ccc2Cl)nc1NC1CCNCC1`, the “%Inh” value with CDK2 was determined as 0%; with CDK3, 2%; in the assay with CDK4-cyclinD1, 0%; in the assay on CDK4-cyclinD3, 0%; with CDK4, 0%; in the assay with CDK5 it was 11%. Besides, the “%Inh” value in the assay with CDK7 is 33%; with CDK8 it was 0%; in the assay with CDK9 it was 0%; in the assay on CDKL1 it was 3%; in the assay with CDKL2 it was 0%; in the assay on CDKL3, 20%. Also, the “%Inh” value in the assay with CDKL5 was 0%; in the assay with CHEK1 it was 0%; in the assay with CHEK2, 6%; with CIT it was 0%; with CLK1, 0%; with CLK2 it was 0%. Further, the “%Inh” value in the assay with CLK3 and in the assay on CLK4 was 0% throughout.

As to `OCCOCCn1ccc2ncnc(Nc3ccc(Oc4cccc(Cl)c4)c(Cl)c3)c21`, the “%Inh” value with CDK2, in the assay with CDK3, in the assay on CDK4-cyclinD1, in the assay on CDK4-cyclinD3, in the assay on CDK4 and in the assay on CDK5 was 0% each time. The “%Inh” value stood at 0% in the assay with CDK7; 0% in the assay with CDK8; 0% with CDK9; 0% in the assay on CDKL1; 0% in the assay with CDKL2; 5% in the assay on CDKL3. The “%Inh” value with CDKL5 is reported as 0%; with CHEK1 it was 0%; with CHEK2 it was 0%; in the assay on CIT it was 2%; with CLK1 it was 0%; in the assay with CLK2, 0%. The “%Inh” value in the assay on CLK3 and in the assay on CLK4 was 0% in each case.

Take `N#Cc1ccc(Oc2ccc(Nc3ncnc4cc[nH]c34)cc2Cl)cc1`: the “%Inh” value with CDK2 is 6%; in the assay on CDK3, 2%; in the assay on CDK4-cyclinD1, 11%; in the assay on CDK4-cyclinD3, 6%; in the assay with CDK4, 0%; in the assay with CDK5, 0%. For the same compound, the “%Inh” value is on record as 27% in the assay with CDK7; 13% in the assay on CDK8; 17% in the assay with CDK9; 27% in the assay with CDKL1; 15% in the assay on CDKL2; 3% in the assay on CDKL3. The “%Inh” value was found to be 14% with CDKL5; 4% in the assay on CHEK1; 19% in the assay with CHEK2; 22% in the assay on CIT; 25% in the assay with CLK1; 19% in the assay with CLK2. Moreover, the “%Inh” value came to 3% in the assay with CLK3 and 21% in the assay on CLK4.

Turning to `CCn1c(-c2ccncc2)nc2cnccc21` [SB-735216], the “%Inh” value in the assay with CDK2 is 5%; in the assay on CDK3, 1%; in the assay with CDK4-cyclinD1 it was 0%; in the assay with CDK4-cyclinD3, 0%; in the assay on CDK4 it was 45%; in the assay on CDK5, 0%. Besides, the “%Inh” value in the assay on CDK7 was found to be 6%; in the assay on CDK8, 0%; in the assay on CDK9, 0%; in the assay on CDKL1, 12%; with CDKL2, 0%; in the assay on CDKL3, 25%. The “%Inh” value in the assay with CDKL5 came out at 4%; in the assay with CHEK1, 0%; with CHEK2 it was 0%; in the assay with CIT, 0%; with CLK1, 16%; with CLK2 it was 0%. The figures for the “%Inh” value in the assay with CLK3 and with CLK4 were 0% and 16%, respectively.

Consider `CCCc1ccc(S(=O)(=O)NC2CCN(c3ccnc(Nc4ccc(OC)cc4)n3)C2)cc1` (stereo not shown) [GSK1379737], for which the “%Inh” value in the assay with CDK2 amounted to 0%; with CDK3, 16%; in the assay with CDK4-cyclinD1, 25%; with CDK4-cyclinD3 it was 0%; in the assay on CDK4, 37%; in the assay on CDK5, 0%. Besides, the “%Inh” value in the assay on CDK7 was found to be 0%; with CDK8, 50%; in the assay on CDK9, 0%; in the assay with CDKL1, 6%; in the assay with CDKL2, 19%; with CDKL3, 0%. Moreover, the “%Inh” value in the assay with CDKL5 was 0%; in the assay on CHEK1, 0%; in the assay with CHEK2, 15%; in the assay with CIT it was 32%; in the assay with CLK1 it was 23%; with CLK2, 0%. In addition, the “%Inh” value came to 0% with CLK3 and 6% in the assay on CLK4.

These data come from PMC5540273 (PLoS ONE, 2017).
